Assay outcomes as filed in PubChem BioAssay.
Compounds with a hit are over-represented: about 2.6% of the library has one in this group of screens.
PABP polyA inh = PABP poly(A) RNA binding inhibitors, primary screen, biochemical, fluorescence polarization, uHTS. calls only at 35 µM. actives 1% (n = 290,000);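 also: calls also rest on retests at 20 µM and on dose response follow-up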
eIF4H inh = human eIF4H binding inhibitors, primary screen, translation initiation inhibitor project, biochemical, uHTS, fluorescence polarization; eIF4H fluorescence polarization binding assay; inhibition, % at 35 µM; actives 0.94% (n = 290,000);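 also: calls also rest on retests at 20 µM and on dose response follow-up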
PHOSPHO1 block = PubChem AID 1565. inhibition, % at 13.3 µM. recombinant PHOSPHO1, absorbance phosphatase assay. Phosphoethanolamine/phosphocholine phosphatase (Homo sapiens), Q8TCT1. actives 1.1% (n = 290,000); in the data active = inhibition above about 60%
ABCB6 inh 2 = ABCB6 transporter inhibitors, primary screen, K562-ABCB6 cells, flow cytometry, MLPCN library. AID 602162, 2011. fluorescence ratio to DMSO, % at 10 µM. ATP-binding cassette sub-family B member 6 (Homo sapiens), Q9NP58. K562-ABCB6 porphyrin accumulation, 1 h; active compounds read low. actives 0.19% (n = 360,000);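 active = fluorescence ratio to DMSO below 75%, the collection mean minus 3 SD; inconclusive = too few cells collected in the well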;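 also: signal is porphyrin accumulated inside mitochondria; 100% equals median channel fluorescence of DMSO control wells; lower ratio means ABCB6 inhibition with less porphyrin fluorescence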
Target sequence (Q9NP58 whole entry, looked up): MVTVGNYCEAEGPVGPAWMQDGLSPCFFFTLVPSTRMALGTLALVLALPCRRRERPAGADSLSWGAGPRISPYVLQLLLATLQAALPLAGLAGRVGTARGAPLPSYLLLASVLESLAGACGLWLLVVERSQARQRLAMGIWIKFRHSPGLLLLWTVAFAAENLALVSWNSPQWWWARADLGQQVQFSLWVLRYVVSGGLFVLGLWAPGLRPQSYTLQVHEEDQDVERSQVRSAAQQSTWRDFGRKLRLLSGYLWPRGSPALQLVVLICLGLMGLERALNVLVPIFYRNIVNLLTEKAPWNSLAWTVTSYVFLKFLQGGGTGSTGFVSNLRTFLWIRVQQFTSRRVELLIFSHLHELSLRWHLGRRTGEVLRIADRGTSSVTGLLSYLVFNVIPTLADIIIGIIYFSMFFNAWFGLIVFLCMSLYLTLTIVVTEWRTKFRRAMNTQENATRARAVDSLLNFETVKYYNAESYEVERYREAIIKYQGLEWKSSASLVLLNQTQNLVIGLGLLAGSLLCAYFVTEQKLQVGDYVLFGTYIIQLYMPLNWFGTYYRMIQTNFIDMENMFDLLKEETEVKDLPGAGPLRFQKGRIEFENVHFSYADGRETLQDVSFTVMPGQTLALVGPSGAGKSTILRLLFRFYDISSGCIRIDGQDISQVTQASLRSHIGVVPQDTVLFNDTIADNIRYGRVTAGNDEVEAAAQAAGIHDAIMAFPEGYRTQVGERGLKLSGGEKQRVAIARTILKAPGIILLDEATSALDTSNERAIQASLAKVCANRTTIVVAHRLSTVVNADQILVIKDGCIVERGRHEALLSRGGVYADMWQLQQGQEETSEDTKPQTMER
AI-2 QS modul = Vibrio harveyi AI-2 quorum sensing modulators, primary screen, JMH597 strain, luminescence/OD600 ratio; Vibrio harveyi JMH597 AI-2 luminescence/OD600 ratio, 9 h; active compounds read low; strain lacks LuxN and CqsS sensors; 0 = neutral-control median; activity change, % at 7.5 µM; actives 0.4% (n = 300,000); AID 2094, 2009; in the data active = activity change below about -75%, passing the limit was not always enough; inconclusive = no clear call, values can overlap the other calls;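 also: luminescence divided by OD600 gain over 9 h not by final OD600 alone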
PABP1 MLLE inh = inhibitors of PABP1 MLLE–PAM2 peptide binding, primary screen, biochemical, fluorescence polarization, FITC-PAM2, GST-MLLE; actives 0.36% (n = 360,000); inhibition, % at 20 µM; Polyadenylate-binding protein 1 (Homo sapiens), P11940; in the data active = inhibition above about 35%, passing the limit was not always enough;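 also: plate controls were DMSO wells with GST-MLLE for no effect and wells lacking GST-MLLE protein for full effect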
Starred values were filed as active, the others as inactive; i = inactive; ? = inconclusive; . = not tested or not shown; + = active, no number. Unless noted, no rule for the calls is given here.

SMILES	PABP polyA inh	eIF4H inh	PHOSPHO1 block	ABCB6 inh 2	AI-2 QS modul	PABP1 MLLE inh
FC(F)(F)c1ccccc1Nc1nccs1	i	0	95*	91	24	-21
COCCCNC(=S)NNC(=S)Nc1ccc(F)cc1F	i	-1	83*	100	6	35
Cc1cc2cc(CNC(=O)c3ccc(Br)o3)ccc2[nH]1	i	9	13	107	16	57*
O=c1c2c([N+](=O)[O-])cc([N+](=O)[O-])cc2sn1Cc1ccccc1	i	-1	-12	122	42	33
Cc1cc(C(=O)N/N=C/c2ccc([N+](=O)[O-])o2)c(C)o1	i	39	6	98	29	17
Cc1c(Cl)cccc1NC(=O)CSc1nccn1C	i	-4	.	93	10	-3
COC(=O)c1ccc(CSc2nnc(Nc3ccccc3OC)s2)o1	i	-4	67*	.	-10	.
CN(C)c1ccc(CNC(=O)C2(C)Cc3c(-c4cccc(C(F)(F)F)c4)ccnc3O2)cc1 (centres undefined)	.	.	.	101	.	4
Cc1nc2c(OCc3ccc(C(F)(F)F)cc3)cccn2c1N(C)CC1CC1	.	.	.	101	.	-2
CCN(C)C1CN(Cc2cn(Cc3cccc(Cl)c3)nn2)S(=O)(=O)C1 (centres undefined)	.	.	.	99	.	.
COc1cccc(Cn2cnc3c(N)c(C)c(C)cc32)c1	i	-6	45	102	17	-7
CC(=O)Nc1nc(=S)ss1	i	-8	79*	96	67	28
O=C(NC1(C(=O)NC2CCCC2)CCCCC1)c1ccc2c(c1)OCO2	i	-2	-7	69*	15	-4
Nc1ccc2nc(-c3ccccc3)c(-c3ccccc3)nc2c1	i	70*	44	118	23	102
CCCCn1c(=O)c(CCC(=O)OCC(=O)NC(=O)NCCC(C)C)nc2ccccc21	i	+	1	86	24	18
CCC(=O)N=c1ccn(C2=Nc3ccccc3NC2=C(C#N)C#N)cc1	+	73*	45	95	14	11
COc1ccccc1-n1cc(-c2ccc([N+](=O)[O-])cc2)[nH]c1=S	i	-1	16	96	12	39*
O=C1/C(=C\c2ccco2)CCC/C1=C\c1ccco1	i	86	-9	107	-3	-43
CC(=O)Nc1nnc(SCC(=O)NCCOc2ccccc2)s1	+	+	-12	98	67	-115
COc1ccc(/C=C2\SC(=S)N(CC3CCCO3)C2=O)cc1 (centres undefined)	i	-6	4	95	-6	8
O=c1cc2oc3cc(O)c(O)cc3c(-c3ccccc3[N+](=O)[O-])c-2cc1O	+	50*	32	97	6	-11
C/C(=N\N=C1\NC(=O)C(CC(=O)Nc2ccc(Cl)cc2)S1)c1ccco1 (centres undefined)	+	50	30	103	2	10
NS(=O)(=O)c1ccc(-c2ccc(/C=N/Nc3ccc(C(=O)O)cc3)o2)cc1	i	56*	32	93	30	-40
O=C(/C=C/c1ccc(Cl)cc1)Nc1nccs1	i	+	18	88	4	5
O=C(COc1ccc2c(-c3ccccc3)cc(=O)oc2c1)N[C@@H](Cc1c[nH]c2ccc(O)cc12)C(=O)O	i	34	29	104	4	2
SMILES	PABP polyA inh	eIF4H inh	PHOSPHO1 block	ABCB6 inh 2	AI-2 QS modul	PABP1 MLLE inh
O=C(N/N=C/c1cc(Br)c(O)c(Br)c1O)c1ccc2c(c1)OCCO2	i	54*	18	94	-34	-25
COc1cc(C2Nc3cccc4cccc(c34)N2)ccc1OC(C)=O	+	105*	10	104	17	19
O=C(O)c1ccc(-c2ccc(/C=N/Nc3ccc([N+](=O)[O-])cc3)o2)cc1	i	45	27	209	15	-140
O=C(CSc1ncnc2nc[nH]c12)c1ccc(Cl)cc1	i	3	31	100	18	-4
COc1cc(Cl)ccc1OC1(C)CCN(Cc2ccc(-c3ccccn3)cc2)C1 (centres undefined)	.	.	.	97	.	-7
COC(=O)C1=C(C)NC(=O)/C1=C\c1cc(C)n(-c2cc(C)cc(C)c2)c1C	+	83*	9	114	9	-5
O=C(NC(=S)Nc1ncccn1)c1ccccc1Cl	i	2	-9	94	14	41*
COCCCN1C(=O)C(CC(=O)NC2CC2)CC(C(=O)N(C(C)C)C(C)C)=C1C (centres undefined)	.	.	.	101	.	-3
O=C(Nn1cnc2ccccc2c1=O)c1ccc(Br)cc1	i	-3	28	94	-62	-7
Cc1nc2c(OCc3cc(Cl)cc(Cl)c3)cccn2c1N(C)C(=O)CCC1CCCC1	.	.	.	82	.	-2
CCOC(=O)C1=CCN(S(=O)(=O)c2ccc(C)cc2)C1c1ccc(Cl)cc1 (centres undefined)	.	.	.	97	.	-8
CCOC(=O)c1c(NC(=O)c2ccccc2Br)sc2c1CCc1ccccc1-2	i	-7	71*	94	23	33
O=C(CCN1CCCO1)NC1CCCc2c1cnn2-c1ccccc1F (centres undefined)	i	-12	12	94	36	13
C/C(=N/NC(=O)CNc1ccc(C)cc1)c1ccc(Cl)cc1	i	-12	25	100	-1	-2
Cc1cc(-n2c(C)cc(C(=O)CSc3ncnc4ccccc34)c2C)no1	i	13	84*	87	21	9
CC1=Nc2ccc3ccccc3c2C1(C)C	?	?	63*	221	7	-39
Cn1nc(C(=O)O)c(=O)n(C)c1=O	.	.	.	97	.	40*
Cc1cc(C(=O)CSc2n[nH]c(N)n2)c(C)n1-c1ccccc1	i	-3	95*	94	30	-16
Cn1ncc2nc[nH]c(=O)c21	+	?	-18	91	6	0
O=C1c2ccccc2C(=O)c2c1cccc2N(CCO)CCO	?	?	19	98	23	41*
CCOC(=O)C1=C(O)/C(=C\c2ccc(CNC(=O)C(=O)Nc3ccccc3)o2)N=C1C	?	?	83*	111	9	-20
